From the supplement of paper PMC7411054
Structures can show the parent of a compound that is named as a salt.

How the values were obtained:
Conditions in all cases: treatment time: 24 h
A549-ACTB-RAB5A [1] = experiment: phenotypically active (imaging signature differs from DMSO and reproducible) at any of 0.3-9 uM (binary (1 = active, 0 = inactive)); higher = active
Procedure, shortened: (§1)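 The reporter lines, fifteen in total and built by gene editing in A549, HepG2 and WPMY1 cells, used BFP for segmentation alongside GFP and RFP/FusionRed markers. Each was treated at 0.3, 1, 3 or 9 µM for 24 h in four wells and then imaged live, with live-cell features normalised to solvent control wells. Deviation meant ≥3 of 4 wells beyond the 95th percentile of control Euclidean distances; reproducibility meant a median replicate Pearson correlation above the 95th percentile of non-replicates. Only conditions meeting both were scored as phenotypically active.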

A549-CANX-COX4 [2] = experiment: as above
Procedure, shortened: as §1

A549-GM130-SQSTM1 [3] = experiment: as above
Procedure, shortened: as §1

A549-TP53BP1-CLTA [4] = experiment: as above
Procedure, shortened: as §1

A549-TUBA1B-RELA = experiment: as above
Procedure, shortened: as §1

HepG2-ACTB-RAB5A [5] = experiment: as above
Procedure, shortened: as §1

HepG2-CANX-COX4 = experiment: as above
Procedure, shortened: as §1

HepG2-GM130-SQSTM1 = experiment: as above
Procedure, shortened: as §1

HepG2-TP53BP1-CLTA = experiment: as above
Procedure, shortened: as §1

HepG2-TUBA1B-RELA = experiment: as above
Procedure, shortened: as §1

WPMY1-ACTB-RAB5A = experiment: as above
Procedure, shortened: as §1

WPMY1-CANX-COX4 = experiment: as above
Procedure, shortened: as §1

WPMY1-GM130-SQSTM1 = experiment: as above
Procedure, shortened: as §1

WPMY1-TP53BP1-CLTA = experiment: as above
Procedure, shortened: as §1

WPMY1-TUBA1B-RELA = experiment: as above
Procedure, shortened: as §1

A549-ACTB-RAB5A [6] = experiment: lowest phenotypically active concentration; higher = less potent
Procedure, shortened: as §1

A549-CANX-COX4 [7] = experiment: as above
Procedure, shortened: as §1

A549-GM130-SQSTM1 [8] = experiment: as above
Procedure, shortened: as §1

A549-TP53BP1-CLTA [9] = experiment: as above
Procedure, shortened: as §1

HepG2-ACTB-RAB5A [10] = experiment: as above
Procedure, shortened: as §1

CCN(C)C(=O)Oc1cccc([C@H](C)N(C)C)c1 [rivastigmine]
inactive: phenotypically active (A549-ACTB-RAB5A [1]) 0 | phenotypically active (A549-CANX-COX4 [2]) 0 | phenotypically active (A549-GM130-SQSTM1 [3]) 0 | phenotypically active (A549-TP53BP1-CLTA [4]) 0 | phenotypically active (A549-TUBA1B-RELA) 0 | phenotypically active (HepG2-ACTB-RAB5A [5]) 0 | phenotypically active (HepG2-CANX-COX4) 0 | phenotypically active (HepG2-GM130-SQSTM1) 0 | phenotypically active (HepG2-TP53BP1-CLTA) 0 | phenotypically active (HepG2-TUBA1B-RELA) 0 | phenotypically active (WPMY1-ACTB-RAB5A) 0 | phenotypically active (WPMY1-CANX-COX4) 0 | phenotypically active (WPMY1-GM130-SQSTM1) 0 | phenotypically active (WPMY1-TP53BP1-CLTA) 0 | phenotypically active (WPMY1-TUBA1B-RELA) 0

N#CC(C#N)=Cc1ccc(O)c(O)c1
inactive: phenotypically active (A549-ACTB-RAB5A [1]) 0 | phenotypically active (A549-CANX-COX4 [2]) 0 | phenotypically active (A549-GM130-SQSTM1 [3]) 0 | phenotypically active (A549-TP53BP1-CLTA [4]) 0 | phenotypically active (A549-TUBA1B-RELA) 0 | phenotypically active (HepG2-ACTB-RAB5A [5]) 0 | phenotypically active (HepG2-CANX-COX4) 0 | phenotypically active (HepG2-GM130-SQSTM1) 0 | phenotypically active (HepG2-TP53BP1-CLTA) 0 | phenotypically active (HepG2-TUBA1B-RELA) 0 | phenotypically active (WPMY1-ACTB-RAB5A) 0 | phenotypically active (WPMY1-CANX-COX4) 0 | phenotypically active (WPMY1-GM130-SQSTM1) 0 | phenotypically active (WPMY1-TP53BP1-CLTA) 0 | phenotypically active (WPMY1-TUBA1B-RELA) 0

O=c1cccc2n1C[C@H]1CNC[C@H]2C1 [Cytisine nitrate hydrate]
inactive: phenotypically active (A549-ACTB-RAB5A [1]) 0 | phenotypically active (A549-CANX-COX4 [2]) 0 | phenotypically active (A549-GM130-SQSTM1 [3]) 0 | phenotypically active (A549-TP53BP1-CLTA [4]) 0 | phenotypically active (A549-TUBA1B-RELA) 0 | phenotypically active (HepG2-ACTB-RAB5A [5]) 0 | phenotypically active (HepG2-CANX-COX4) 0 | phenotypically active (HepG2-GM130-SQSTM1) 0 | phenotypically active (HepG2-TP53BP1-CLTA) 0 | phenotypically active (HepG2-TUBA1B-RELA) 0 | phenotypically active (WPMY1-ACTB-RAB5A) 0 | phenotypically active (WPMY1-CANX-COX4) 0 | phenotypically active (WPMY1-GM130-SQSTM1) 0 | phenotypically active (WPMY1-TP53BP1-CLTA) 0 | phenotypically active (WPMY1-TUBA1B-RELA) 0

COc1cc2c3cc1Oc1cc(ccc1O)C[C@@H]1c4c(cc(OC)c(O)c4Oc4cccc(c4)C[C@@H]3N(C)CC2)CC[N+]1(C)C [Tubocurarine chloride pentahydrate (+)]
inactive: phenotypically active (A549-ACTB-RAB5A [1]) 0 | phenotypically active (A549-CANX-COX4 [2]) 0 | phenotypically active (A549-GM130-SQSTM1 [3]) 0 | phenotypically active (A549-TP53BP1-CLTA [4]) 0 | phenotypically active (A549-TUBA1B-RELA) 0 | phenotypically active (HepG2-ACTB-RAB5A [5]) 0 | phenotypically active (HepG2-CANX-COX4) 0 | phenotypically active (HepG2-GM130-SQSTM1) 0 | phenotypically active (HepG2-TP53BP1-CLTA) 0 | phenotypically active (HepG2-TUBA1B-RELA) 0 | phenotypically active (WPMY1-ACTB-RAB5A) 0 | phenotypically active (WPMY1-CANX-COX4) 0 | phenotypically active (WPMY1-GM130-SQSTM1) 0 | phenotypically active (WPMY1-TP53BP1-CLTA) 0 | phenotypically active (WPMY1-TUBA1B-RELA) 0

CC(C)[N+](C)(CCC(C(N)=O)(c1ccccc1)c1ccccc1)C(C)C [isopropamide-iodide]
inactive: phenotypically active (A549-ACTB-RAB5A [1]) 0 | phenotypically active (A549-CANX-COX4 [2]) 0 | phenotypically active (A549-GM130-SQSTM1 [3]) 0 | phenotypically active (A549-TP53BP1-CLTA [4]) 0 | phenotypically active (A549-TUBA1B-RELA) 0 | phenotypically active (HepG2-ACTB-RAB5A [5]) 0 | phenotypically active (HepG2-CANX-COX4) 0 | phenotypically active (HepG2-GM130-SQSTM1) 0 | phenotypically active (HepG2-TP53BP1-CLTA) 0 | phenotypically active (HepG2-TUBA1B-RELA) 0 | phenotypically active (WPMY1-ACTB-RAB5A) 0 | phenotypically active (WPMY1-CANX-COX4) 0 | phenotypically active (WPMY1-GM130-SQSTM1) 0 | phenotypically active (WPMY1-TP53BP1-CLTA) 0 | phenotypically active (WPMY1-TUBA1B-RELA) 0

CNC(=O)Oc1ccc2c(c1)[C@]1(C)CCN(C)O[C@@H]1N2C [Geneserine]
inactive: phenotypically active (A549-ACTB-RAB5A [1]) 0 | phenotypically active (A549-CANX-COX4 [2]) 0 | phenotypically active (A549-GM130-SQSTM1 [3]) 0 | phenotypically active (A549-TP53BP1-CLTA [4]) 0 | phenotypically active (A549-TUBA1B-RELA) 0 | phenotypically active (HepG2-ACTB-RAB5A [5]) 0 | phenotypically active (HepG2-CANX-COX4) 0 | phenotypically active (HepG2-GM130-SQSTM1) 0 | phenotypically active (HepG2-TP53BP1-CLTA) 0 | phenotypically active (HepG2-TUBA1B-RELA) 0 | phenotypically active (WPMY1-ACTB-RAB5A) 0 | phenotypically active (WPMY1-CANX-COX4) 0 | phenotypically active (WPMY1-GM130-SQSTM1) 0 | phenotypically active (WPMY1-TP53BP1-CLTA) 0 | phenotypically active (WPMY1-TUBA1B-RELA) 0

COc1ccc2c(c1)[C@]13CCCC[C@@H]1[C@H](C2)N(C)CC3 [dextromethorphan]
inactive: phenotypically active (A549-ACTB-RAB5A [1]) 0 | phenotypically active (A549-CANX-COX4 [2]) 0 | phenotypically active (A549-GM130-SQSTM1 [3]) 0 | phenotypically active (A549-TP53BP1-CLTA [4]) 0 | phenotypically active (A549-TUBA1B-RELA) 0 | phenotypically active (HepG2-ACTB-RAB5A [5]) 0 | phenotypically active (HepG2-CANX-COX4) 0 | phenotypically active (HepG2-GM130-SQSTM1) 0 | phenotypically active (HepG2-TP53BP1-CLTA) 0 | phenotypically active (HepG2-TUBA1B-RELA) 0 | phenotypically active (WPMY1-ACTB-RAB5A) 0 | phenotypically active (WPMY1-CANX-COX4) 0 | phenotypically active (WPMY1-GM130-SQSTM1) 0 | phenotypically active (WPMY1-TP53BP1-CLTA) 0 | phenotypically active (WPMY1-TUBA1B-RELA) 0

COc1ccc(C(=O)OC2C[C@H]3CC[C@H](C2)N3C)cc1OC (stereo not given in full) [Convolamine hydrochloride]
inactive: phenotypically active (A549-ACTB-RAB5A [1]) 0 | phenotypically active (A549-CANX-COX4 [2]) 0 | phenotypically active (A549-GM130-SQSTM1 [3]) 0 | phenotypically active (A549-TP53BP1-CLTA [4]) 0 | phenotypically active (A549-TUBA1B-RELA) 0 | phenotypically active (HepG2-ACTB-RAB5A [5]) 0 | phenotypically active (HepG2-CANX-COX4) 0 | phenotypically active (HepG2-GM130-SQSTM1) 0 | phenotypically active (HepG2-TP53BP1-CLTA) 0 | phenotypically active (HepG2-TUBA1B-RELA) 0 | phenotypically active (WPMY1-ACTB-RAB5A) 0 | phenotypically active (WPMY1-CANX-COX4) 0 | phenotypically active (WPMY1-GM130-SQSTM1) 0 | phenotypically active (WPMY1-TP53BP1-CLTA) 0 | phenotypically active (WPMY1-TUBA1B-RELA) 0

COc1ccc2c(c1OC)C(=O)O[C@@H]2[C@H]1c2cc3c(cc2CCN1C)OCO3 [Hydrastine]
inactive: phenotypically active (A549-ACTB-RAB5A [1]) 0 | phenotypically active (A549-CANX-COX4 [2]) 0 | phenotypically active (A549-GM130-SQSTM1 [3]) 0 | phenotypically active (A549-TP53BP1-CLTA [4]) 0 | phenotypically active (A549-TUBA1B-RELA) 0 | phenotypically active (HepG2-ACTB-RAB5A [5]) 0 | phenotypically active (HepG2-CANX-COX4) 0 | phenotypically active (HepG2-GM130-SQSTM1) 0 | phenotypically active (HepG2-TP53BP1-CLTA) 0 | phenotypically active (HepG2-TUBA1B-RELA) 0 | phenotypically active (WPMY1-ACTB-RAB5A) 0 | phenotypically active (WPMY1-CANX-COX4) 0 | phenotypically active (WPMY1-GM130-SQSTM1) 0 | phenotypically active (WPMY1-TP53BP1-CLTA) 0 | phenotypically active (WPMY1-TUBA1B-RELA) 0

CC[C@H]1C2C[C@H]3[C@@H]4N(C)c5ccccc5[C@]45C[C@H](C2[C@H]5O)N3[C@@H]1O (stereo not given in full) [Ajmaline]
inactive: phenotypically active (A549-ACTB-RAB5A [1]) 0 | phenotypically active (A549-CANX-COX4 [2]) 0 | phenotypically active (A549-GM130-SQSTM1 [3]) 0 | phenotypically active (A549-TP53BP1-CLTA [4]) 0 | phenotypically active (A549-TUBA1B-RELA) 0 | phenotypically active (HepG2-ACTB-RAB5A [5]) 0 | phenotypically active (HepG2-CANX-COX4) 0 | phenotypically active (HepG2-GM130-SQSTM1) 0 | phenotypically active (HepG2-TP53BP1-CLTA) 0 | phenotypically active (HepG2-TUBA1B-RELA) 0 | phenotypically active (WPMY1-ACTB-RAB5A) 0 | phenotypically active (WPMY1-CANX-COX4) 0 | phenotypically active (WPMY1-GM130-SQSTM1) 0 | phenotypically active (WPMY1-TP53BP1-CLTA) 0 | phenotypically active (WPMY1-TUBA1B-RELA) 0

Cc1cc2c(C(C)C)c(O)c(O)c(C=O)c2c(O)c1-c1c(C)cc2c(C(C)C)c(O)c(O)c(C=O)c2c1O [gossypol]
3 µM: lowest phenotypically active concentration (A549-ACTB-RAB5A [6]) | lowest phenotypically active concentration (A549-GM130-SQSTM1 [8])
active: phenotypically active (A549-ACTB-RAB5A [1]) 1 | phenotypically active (A549-CANX-COX4 [2]) 1 | phenotypically active (A549-GM130-SQSTM1 [3]) 1 | phenotypically active (A549-TP53BP1-CLTA [4]) 1 | phenotypically active (A549-TUBA1B-RELA) 1 | phenotypically active (HepG2-ACTB-RAB5A [5]) 1 | phenotypically active (HepG2-CANX-COX4) 1 | phenotypically active (HepG2-GM130-SQSTM1) 1 | phenotypically active (HepG2-TP53BP1-CLTA) 1 | phenotypically active (HepG2-TUBA1B-RELA) 1 | phenotypically active (WPMY1-ACTB-RAB5A) 1 | phenotypically active (WPMY1-CANX-COX4) 1 | phenotypically active (WPMY1-GM130-SQSTM1) 1 | phenotypically active (WPMY1-TP53BP1-CLTA) 1 | phenotypically active (WPMY1-TUBA1B-RELA) 1
9 µM: lowest phenotypically active concentration (A549-CANX-COX4 [7]) | lowest phenotypically active concentration (A549-TP53BP1-CLTA [9]) | lowest phenotypically active concentration (HepG2-ACTB-RAB5A [10])
